Cruzain Triton = cruzain (T. cruzi) inhibition with detergent; P25779; purified cruzain, Z-FR-AMC fluorescence, 0.01% Triton; 200,000 tested, 0.43% active; Potency, µM, actives largely listed as inhibitors; also: nearly all actives have a fitted effect of over 40% in size
Target sequence (P25779 123-467 limits assumed): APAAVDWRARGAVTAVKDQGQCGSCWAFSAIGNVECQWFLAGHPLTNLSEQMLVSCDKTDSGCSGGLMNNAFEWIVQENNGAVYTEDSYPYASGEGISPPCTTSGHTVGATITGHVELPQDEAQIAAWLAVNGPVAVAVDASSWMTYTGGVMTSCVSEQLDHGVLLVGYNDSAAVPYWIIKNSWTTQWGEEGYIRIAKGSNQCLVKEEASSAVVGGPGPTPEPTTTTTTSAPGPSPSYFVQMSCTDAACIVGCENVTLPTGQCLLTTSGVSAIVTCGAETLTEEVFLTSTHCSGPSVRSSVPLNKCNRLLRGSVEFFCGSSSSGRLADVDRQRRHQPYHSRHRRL
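Steps: dispense cruzain (1.5 nM final) in acetate buffer pH 5.5 with DTT and 0.01% Triton X-100; pin-transfer compounds; incubate 15 min RT; add Z-FR-AMC (2 uM final); read fluorescence every 30 s, using the 60 s intensity change.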
Cruzain noTriton = blocks cruzain activity in detergent-free assay. purified cruzain, Z-FR-AMC fluorescence, no detergent. Potency, µM, most hits filed as inhibitors. 200,000 tested, 2.3% active. AID 1476; also: nearly all actives have a fitted effect of over 40% in size
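Purified cruzain at 1.5 nM, pre-incubated 15 min with compound at room temperature in 100 mM sodium acetate pH 5.5, 5 mM DTT, 0.00005% Triton X-100. Reaction started with 2 uM Z-FR-AMC; AMC fluorescence increase over 60 s gives rate.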
Hits are given with their value; n = inactive; u = inconclusive. Rows were chosen to be rich in hits. Some 2.6% of all compounds tested hit in one or more screens of this group. Calls follow the shape of the dose curve; as a rule, active = well fitted curve in the direction sought with a large enough effect; inconclusive = small, poorly fitted or top-dose-only effect, or another doubt; inactive = no such curve, though single readings can be large; an effect the other way counts as inactive or inconclusive.

SMILES	Cruzain Triton	Cruzain noTriton
Cc1cccc(C(=O)Nc2nnc(SCC(=O)Nc3ccc4c(c3)oc3ccccc34)s2)c1	n	20µM
Cc1cnn(C(=S)NCCc2ccccc2)c1	16µM	13µM
COc1ccc(Oc2ncc3nc(CCc4ccccc4)c(=O)n(CCC#N)c3n2)cc1	n	n
Cc1cc(C)cc(Nc2sc(C(=O)c3ccccc3)c(N)c2S(=O)(=O)c2ccccc2)c1	n	10µM
C=CCCC#N	n	n
CC(=O)N1CCN(Cc2ccc(Br)s2)CC1	n	n
O=C(NCCc1c[nH]c2ccccc12)C(=O)NCC1OCCCN1S(=O)(=O)c1ccccc1 (stereo not given)	n	25.1µM
Cc1ccccc1-c1ccc(Nc2ccc(N3CCOCC3)cc2)nn1	n	25µM
O=C1c2cccnc2-c2ncccc21	n	n
CC1CCC(NC(=O)Cn2ncc3c4ccccc4n(Cc4ccc(Cl)cc4)c3c2=O)CC1 (stereo not given)	n	n
O=c1c(-c2cccc(Cl)c2)nc2cncnc2n1C1CC1	n	n
COc1ccccc1CNc1ncnc2c1c(-c1ccccc1)cn2-c1ccc(Br)cc1	n	7.9µM
COc1cc(OC)c2c(-c3cccc(-c4ccc(OC(F)(F)F)cc4)c3)cc(=O)oc2c1	n	u
CC1=C(\C=C/C(C)=C/C=C\C(C)=C\C(=O)O)C(C)(C)CCC1	n	u
Cc1ccc(NC(=O)c2cc(S(=O)(=O)N(C)C3CCCCC3)ccc2F)cc1C	n	n
COc1ccc(CCC(=O)NCc2ccc3c(c2)CCN3C(=O)c2cccc(C)c2)cc1	n	n
O=C(CN(c1cccc(C(F)(F)F)c1)S(=O)(=O)c1ccc(Cl)c([N+](=O)[O-])c1)NCc1ccccc1Cl	n	25µM
COc1ccccc1N1CCN(S(=O)(=O)CCNC(=O)Cc2ccc(Cl)cc2)CC1	n	u
COCCCn1c(=N)c(C(=O)NCc2ccco2)cc2c(=O)n3cccc(C)c3nc21	n	n
O=C(CN1CCCC(O)C1)N1c2ccccc2Sc2ccc(C(F)(F)F)cc21 (stereo not given)	n	n
Cc1ccc(NC(=O)CC2SC(=NCC3CCCO3)NC2=O)cc1Cl (stereo not given)	n	n
N[C@](CC1c2ccccc2Oc2ccccc21)(C(=O)O)[C@@H]1C[C@@H]1C(=O)O	n	n
N[C@@H](CO)C(=O)NNCc1ccc(O)c(O)c1O	n	n
COC(=O)c1ccccc1NC(=S)N(Cc1ccc2c(c1)OCO2)Cc1cc2cc(OC)ccc2[nH]c1=O	n	10µM
COC(=O)c1cc2occc2n1Cc1nc(-c2cccc(Br)c2)oc1C	n	n
SMILES	Cruzain Triton	Cruzain noTriton
COc1ccc(C(CNC(=O)c2cccc([N+](=O)[O-])c2)N2CCOCC2)cc1 (stereo not given)	n	n
CC(=O)c1ccc(NC(=O)C2CCN(c3nnc(C)c4c(C)n(-c5ccccc5)nc34)CC2)cc1	n	n
COCCCNC(=O)c1sc2nc3n(c(=O)c2c1C)CCC3	n	n
CCCOc1ccc(Cc2nn3c(=O)/c(=C/c4ccco4)sc3nc2=O)cc1	n	10µM
Cc1ccccc1NC(=O)C1CCC(CNS(=O)(=O)c2ccc3c(c2)C(C)(C)C(=O)N3C)CC1 (stereo not given)	n	u
COC(=O)c1ccc(NC(=O)CC2C(=O)N(c3ccccc3)C(=O)N2C2CCCC2)cc1 (stereo not given)	n	n
Cc1cc(Br)ccc1NC(=O)c1ccccc1-c1ccccc1	n	n
Cc1ccc(S(=O)(=O)N(C)c2ccc(OCC(=O)Nc3nc4ccccc4s3)cc2)cc1	n	u
CC(=O)CSc1nc(N)c(C#N)c(-c2cccs2)c1C#N	n	n
COc1ccc(OC)c(CCNC(=O)CCn2c(=O)c3cccn3c3cccnc32)c1	n	n
CS(=O)(=O)N1CCN(c2ccc(NC(=O)CSc3ccc(Cl)cc3)cc2)CC1	n	4µM
CN(Cc1ccc(F)cc1)S(=O)(=O)c1nnc(NC(=O)c2ccccc2)s1	n	u
COc1cccc(-c2nnc3n2N=C(c2cccc(Br)c2)CS3)c1	n	7.9µM
CCCNC(=O)c1cc2c3ccccc3n(C)c2s1	n	n
COc1ccccc1-n1c(SCc2cc(=O)oc3cc(O)ccc23)nc2ccccc2c1=O	n	25µM
C=C(C)CN=C1SC(C(=O)Nc2sc3c(c2C(=O)OC)CCC3)C(N)=C1C(N)=O (stereo not given)	n	n
O=C(NCCSCc1c(F)cccc1Cl)C1CCN(S(=O)(=O)Cc2ccccc2)CC1	n	n
CC(=O)Nc1c(C)nn(-c2ccccc2)c1N1CCC(C(=O)NCc2cccc(Cl)c2)CC1	n	u
Cc1csc2nc(COC(=O)CNC(=O)c3ccccc3)cc(=O)n12	n	n
COc1cc2c(cc1NC(=O)/C=C/c1ccc([N+](=O)[O-])cc1)oc1ccccc12	n	5µM

Source: PubChem BioAssay (National Center for Advancing Translational Sciences (NCATS))
